We go through 39 compounds from PubChem BioAssay (NCATS).

Each structure is given as a SMILES string.

One assay can be described thus: qHTS profiling of the MIPE4 collection as inhibitors of Plasmodium falciparum (DD2) proliferation (AID 743345). The note with it: P. falciparum Dd2 in erythrocytes, SYBR Green DNA, 72 h; at 9.64 µM (top of the series). The source says:
Plasmodium falciparum is a virulent malarial parasite that kills 1-2 million people worldwide each year. Transmitted by mosquitoes, the sporozoite form of the parasite enters the blood stream to infect hepatocytes, where they become merozoites that infect red blood cells (erythrocytes). Within erythrocytes, merozoites begin a […] cycle of growth and division, after which the parasite is released to infect new red blood cells. Gametocytes, which form within erythrocytes as well, circulate in the bloodstream and are ingested by the mosquito, thereby completing the life cycle. To profile malarial isolates for differential chemical responses and to identify inhibitors of malarial growth, an assay that measures P. falciparum growth and replication within erythrocytes was employed. This assay uses a DNA binding fluorescent dye (SYBR Green) to detect parasite DNA following cell lysis. Because mature erythrocytes lack DNA, only Plasmodium-derived DNA is detected.
The SYBR Green viability assay was adapted from a method described previously (Plouffe et al., 2008). For screening 3 ul culture medium was dispensed into 1536 well black clear bottom plates (Aurora Biotechnologies) using a Multidrop Combi (Thermo Fisher Scientific Inc.), 23 nL compounds in DMSO were added by a pin tool (Kalypsys), and 5 ul of erythrocytes infected with P. falciparum (0.3% parasitemia, 2.5% hematocrit final concentration) were added. The plates were incubated at 37 C in a humidified incubator in 5% CO2 for 72 h, and 2 ul lysis buffer (20 mM Tris HCl, 10 mM EDTA, 0.16% saponin, 1.6% triton X, 10X SYBR Green I supplied as 10,000X […] by Invitrogen) was added to each well. The plates were mixed for 25 sec with gentle shaking and incubated overnight at room temperature in the dark. The following morning, fluorescence intensity at 485(14) nm excitation and 535(25) nm emission wavelengths was measured on an EnVision (Perkin Elmer) plate reader. Plate reads were normalized relative to the control inhibitor (0.29 uM artemisinin) and vehicle (DMSO) wells present on each plate and then corrected by an algorithm using vehicle-only control plates at the beginning and end of the compound plate stack.
Background: Quantitative high-throughput screening tests each substance at several concentrations.
As to `CCCCN(CCCC)CCC(O)c1cc2c(Cl)cc(Cl)cc2c2cc(C(F)(F)F)ccc12` (stereo not given), the parasite growth remaining, % of DMSO control (lower = more inhibition) came out at 8.22%.

Staying with this assay, now noted: P. falciparum Dd2 in erythrocytes, SYBR Green DNA, 72 h; at 28.5 µM (top of the series).
With `CCCCN(CCCC)CCC(O)c1cc2c(Cl)cc(Cl)cc2c2cc(C(F)(F)F)ccc12` (stereo not given), the parasite growth remaining, % of DMSO control (lower = more inhibition) came to 7.14%.

The same assay, now with this note: P. falciparum Dd2 in erythrocytes, SYBR Green DNA, 72 h; at 28.5 µM (top of the series) unless noted.
Consider `COc1cc2nc(N3CCN(C(=O)C4CCCO4)CC3)nc(N)c2cc1OC` (stereo not given), for which the parasite growth remaining, % of DMSO control (lower = more inhibition) was 76.4%.

Consider `O=c1ccc2ccc(O)c(O)c2o1`, for which the parasite growth remaining, % of DMSO control (lower = more inhibition) is 34.2%. Still for that read-out and setting: under `COc1cc2c(N3CCN(C(=O)Nc4ccc(OC(C)C)cc4)CC3)ncnc2cc1OCCCN1CCCCC1` stands 8.31%. The same measure, in the same setting: under `CS(=O)(=O)OCCCCOS(C)(=O)=O` stands 77.1%; under `COCCCN1CCC(NC(=O)c2cc(Cl)c(N)c3c2OCC3)CC1`, 51.1%. Still for that read-out and setting: to `Cc1cc(Cl)ccc1OCCCC(=O)NO` belongs 72.9%; to `O=C(O)CCNC(=O)c1ccc(N=Nc2ccc(O)c(C(=O)O)c2)cc1`, 108%; to `Oc1ccc2ccccc2c1SSc1c(O)ccc2ccccc12`, 53.4%. As for `CNC[C@@H](O)[C@@H](O)[C@H](O)[C@H](O)CO`, the parasite growth remaining, % of DMSO control (lower = more inhibition) stood at 123%. Still for that read-out and setting: under `COc1c(O)cc2c(c1O)[C@@H]1O[C@H](CO)[C@@H](O)[C@H](O)[C@H]1OC2=O` stands 100%. Still for that read-out and setting: to `C[C@H](Cn1cnc2c(N)ncnc21)OCP(=O)(O)O` belongs 112%; to `Oc1ccc(-c2nc(-c3ccc(F)cc3)c(-c3ccncc3)[nH]2)cc1`, 79.6%. As to `CC(C)Oc1ccc2c(=O)c(-c3ccccc3)coc2c1`, the parasite growth remaining, % of DMSO control (lower = more inhibition) was determined as 89.9%.

As to `CC(C)c1ccc2oc3nc(N)c(C(=O)O)cc3c(=O)c2c1`, the parasite growth remaining, % of DMSO control (lower = more inhibition) was determined as 91.1%. Same read-out and setting: under `Cc1cccc(-c2[nH]ncc2-c2ccc3ncccc3n2)n1` stands 94.4%; under `c1cnc2cc3c(cc2n1)C1CNCC3C1`, 96.8%. The same measure, in the same setting: under `Oc1ccc(OCc2ccccc2)cc1` stands 123%; under `NC(=O)Cc1cccc(C(=O)c2ccccc2)c1N`, 98.5%. Still for that read-out and setting: under `Nc1ccc(S(N)(=O)=O)cc1` stands 15.1%; under `CCC1=C(C)CN(C(=O)NCCc2ccc(S(=O)(=O)NC(=O)NC3CCC(C)CC3)cc2)C1=O` (stereo not given), 91.8%. In the case of `Clc1ccc2c(N3CCN(CCCN4CCN(c5ccnc6cc(Cl)ccc56)CC4)CC3)ccnc2c1`, the parasite growth remaining, % of DMSO control (lower = more inhibition) came out at 9.96% [at 9.64 µM]. Same read-out and setting: to `CCN(CCO)CCCC(C)Nc1ccnc2cc(Cl)ccc12` (stereo not given) belongs 16.9%. On to `Clc1ccc(C(Cn2ccnc2)OCc2ccsc2Cl)c(Cl)c1` (stereo not given), for which the parasite growth remaining, % of DMSO control (lower = more inhibition) was determined as 7.57%. On the same count and under the same terms, to `NC(=NCc1ccccc1)NC(=O)c1nc(Cl)c(N)nc1N` belongs 98.4%; to `O=Nc1c(-c2c(O)[nH]c3cc(Br)ccc23)[nH]c2ccccc12`, 6.11%. For the compound `Cc1cc2cc3c(C)cc(=O)oc3c(C)c2o1`, the parasite growth remaining, % of DMSO control (lower = more inhibition) was found to be 95.8%. With `CCOC(=O)C(C)Oc1cccc2c(=O)n(CC(=O)Nc3ccc4c(c3)OCCO4)ccc12` (stereo not given), the parasite growth remaining, % of DMSO control (lower = more inhibition) is 92.5%. Still for that read-out and setting: to `O=C(O)c1cccnc1Nc1cccc(C(F)(F)F)c1` belongs 87.2%; to `CN(C)CCCC1(c2ccc(F)cc2)OCc2cc(C#N)ccc21` (stereo not given), 63.7%; to `O=C(O)c1cccc(-c2noc(-c3ccccc3F)n2)c1`, 96.1%. As to `Cn1c(NCCN(CCO)CCCc2ccc([N+](=O)[O-])cc2)cc(=O)n(C)c1=O`, the parasite growth remaining, % of DMSO control (lower = more inhibition) came to 76.1%.

As for `Nc1nc(Cl)nc2c1ncn2[C@H]1C[C@H](O)[C@@H](CO)O1`, the parasite growth remaining, % of DMSO control (lower = more inhibition) turned out to be 90.9%. The same measure, in the same setting: to `O=c1cc(N2CCOCC2)oc2c(-c3ccccc3)cccc12` belongs 96%.

For the compound `Cc1cccc(CN2CCN(C(c3ccccc3)c3ccc(Cl)cc3)CC2)c1` (stereo not given), the parasite growth remaining, % of DMSO control (lower = more inhibition) was determined as 7.56%.

For `CNC[C@H](O)c1ccc(O)c(O)c1`, the parasite growth remaining, % of DMSO control (lower = more inhibition) amounted to 70.6% [at 57.5 µM].

`COc1cc(OC)c(C(=O)CCCN2CCCC2)c(OC)c1`: the parasite growth remaining, % of DMSO control (lower = more inhibition) was determined as 120%. On the same count and under the same terms, under `NS(=O)(=O)c1cc(C(=O)O)c(NCc2ccco2)cc1Cl` stands 103%. In the case of `N=C(N=C(N)N)N1CCOCC1`, the parasite growth remaining, % of DMSO control (lower = more inhibition) amounted to 96.2%.
